Data taken from PubChem BioAssay (NCI).
Compounds without any hit were thinned out: in the full panel of roughly 83,000, 20% have a hit.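 For each line, cells grew in 96-well plates with the test compound present at a single concentration for 48 hours.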 Activity calls are given as the source filed them. The calls were made as follows: active = growth percent below 10; inactive = the rest.

Experiments:
Test in all cases: NCI-60 one-dose screen, 48 h (100 = growth as untreated, 0 = no growth, -100 = all killed)
Conditions in all cases: 10 µM unless noted
DU-145 prostate = test system: DU-145 prostate
K-562 leukemia = test system: K-562 leukemia
MALME-3M melanoma = test system: MALME-3M melanoma
MDA-MB-231 breast = test system: MDA-MB-231 breast
RXF 393 renal = test system: RXF 393 renal
SF-268 CNS = test system: SF-268 CNS
SF-539 CNS = test system: SF-539 CNS
UACC-257 melanoma = test system: UACC-257 melanoma
M14 melanoma = test system: M14 melanoma
HCT-15 colon = test system: HCT-15 colon
HT29 colon = test system: HT29 colon
SNB-75 CNS = test system: SNB-75 CNS
SNB-19 CNS = test system: SNB-19 CNS
U251 CNS = test system: U251 CNS
PC-3 prostate = test system: PC-3 prostate
SK-MEL-5 melanoma = test system: SK-MEL-5 melanoma
UACC-62 melanoma = test system: UACC-62 melanoma
LOX IMVI melanoma = test system: LOX IMVI melanoma
SK-MEL-28 melanoma = test system: SK-MEL-28 melanoma
SF-295 CNS = test system: SF-295 CNS

Measured: growth

CCOC(=O)C(C(=O)OCC)C1CCCCC1
inactive: DU-145 prostate 107% | K-562 leukemia 104% | MALME-3M melanoma 96% | MDA-MB-231 breast 108% | RXF 393 renal 107% | SF-268 CNS 99.1% | SF-539 CNS 99.4% | UACC-257 melanoma 96.3% | M14 melanoma 102% | HCT-15 colon 99% | HT29 colon 102% | SNB-75 CNS 87.6% | SNB-19 CNS 102% | U251 CNS 86% | PC-3 prostate 94.3% | SK-MEL-5 melanoma 109% | UACC-62 melanoma 99.2% | LOX IMVI melanoma 110% | SK-MEL-28 melanoma 106%

Clc1ccc2nc(CI)c(CI)nc2c1
active: K-562 leukemia -20.1%
inactive: DU-145 prostate 86.1% | MALME-3M melanoma 74.6% | MDA-MB-231 breast 74.4% | SF-268 CNS 73.7% | SF-295 CNS 88.8% | SF-539 CNS 100% | UACC-257 melanoma 86.2% | M14 melanoma 48.9% | HCT-15 colon 27.1% | HT29 colon 100% | SNB-75 CNS 96.6% | SNB-19 CNS 97.1% | U251 CNS 71.7% | PC-3 prostate 84.8% | SK-MEL-5 melanoma 75% | UACC-62 melanoma 81.9% | LOX IMVI melanoma 14.9% | SK-MEL-28 melanoma 113%

COc1ccc(-c2nnc3c4[nH]cnc4ncn23)c(OC)c1
inactive: DU-145 prostate 26.5% | K-562 leukemia 11.5% | MALME-3M melanoma 37.4% | MDA-MB-231 breast 29% | SF-268 CNS 33% | SF-295 CNS 20.1% | SF-539 CNS 14.6% | UACC-257 melanoma 40.6% | M14 melanoma 10.5% | HCT-15 colon 29.2% | HT29 colon 19.5% | SNB-75 CNS 39.2% | SNB-19 CNS 96% | U251 CNS 41.1% | PC-3 prostate 40.7% | SK-MEL-5 melanoma 49% | UACC-62 melanoma 23.7% | SK-MEL-28 melanoma 84.7%
active: LOX IMVI melanoma 5.63%

CCCCCCCCCCNCCSS(=O)(=O)O
inactive: DU-145 prostate 73.3% | MALME-3M melanoma 106% | MDA-MB-231 breast 76.3% | RXF 393 renal 104% | SF-539 CNS 99.3% | UACC-257 melanoma 101% | M14 melanoma 34.3% | HCT-15 colon 86.4% | SNB-75 CNS 96.1% | SNB-19 CNS 65.9% | U251 CNS 15% | PC-3 prostate 88.7% | SK-MEL-5 melanoma 39.8% | LOX IMVI melanoma 20.9% | SK-MEL-28 melanoma 51.5%
active: K-562 leukemia 6.77% | SF-268 CNS -35.9% | UACC-62 melanoma 4.6%

COc1ccc2cc(-c3nc4ccccc4[nH]3)c(=O)oc2c1
inactive: DU-145 prostate 114% | K-562 leukemia 96.8% | MALME-3M melanoma 103% | MDA-MB-231 breast 104% | SF-268 CNS 110% | SF-295 CNS 105% | SF-539 CNS 98.8% | UACC-257 melanoma 45.9% | M14 melanoma 93.7% | HCT-15 colon 94.2% | HT29 colon 114% | SNB-75 CNS 126% | SNB-19 CNS 98.3% | U251 CNS 93.5% | PC-3 prostate 87.5% | SK-MEL-5 melanoma 94.8% | UACC-62 melanoma 83.6% | LOX IMVI melanoma 80.4% | SK-MEL-28 melanoma 103%

O=C1c2cccc3c([N+](=O)[O-])ccc(c23)C(=O)N1CCCCl
active: DU-145 prostate -82.1% [100 µM] | K-562 leukemia -25.8% [100 µM] | MALME-3M melanoma -73.9% [100 µM] | MDA-MB-231 breast -93.1% [100 µM] | RXF 393 renal -83.3% [100 µM] | SF-268 CNS -78.9% [100 µM] | SF-295 CNS -92% [100 µM] | UACC-257 melanoma -97% [100 µM] | M14 melanoma -85.6% [100 µM] | HCT-15 colon -82.6% [100 µM] | HT29 colon -63.2% [100 µM] | SNB-75 CNS -98.6% [100 µM] | SNB-19 CNS -97.8% [100 µM] | U251 CNS -97.4% [100 µM] | PC-3 prostate -90.8% [100 µM] | SK-MEL-5 melanoma -95.6% [100 µM] | UACC-62 melanoma -96.3% [100 µM] | LOX IMVI melanoma -85.5% [100 µM] | SK-MEL-28 melanoma -97.3% [100 µM]

Cc1cc2ccccn2c1C(=O)c1ccc(C(=O)c2ccccc2)cc1
inactive: DU-145 prostate 85.8% | K-562 leukemia 94.3% | MALME-3M melanoma 76.8% | MDA-MB-231 breast 91% | SF-268 CNS 99.7% | SF-295 CNS 83.2% | SF-539 CNS 98.7% | UACC-257 melanoma 43.4% | M14 melanoma 91.1% | HCT-15 colon 85.5% | HT29 colon 82% | SNB-75 CNS 93.5% | SNB-19 CNS 86.1% | U251 CNS 86.2% | PC-3 prostate 85.2% | SK-MEL-5 melanoma 98.4% | UACC-62 melanoma 75.1% | LOX IMVI melanoma 92.1% | SK-MEL-28 melanoma 89.7%

CC(C)OP(=O)(OC(C)C)c1ncc(-c2ccc(C(F)(F)F)cc2)c(NC2CCCCCC2)n1
active: DU-145 prostate -81.2% [33.3 µM] | K-562 leukemia -22.1% [33.3 µM] | MALME-3M melanoma -85% [33.3 µM] | MDA-MB-231 breast -8.63% [33.3 µM] | RXF 393 renal -85.7% [33.3 µM] | SF-268 CNS -90.6% [33.3 µM] | SF-295 CNS -85.6% [33.3 µM] | UACC-257 melanoma -41.1% [33.3 µM] | M14 melanoma -90.2% [33.3 µM] | HCT-15 colon -7.06% [33.3 µM] | HT29 colon -68.3% [33.3 µM] | SNB-75 CNS -18.6% [33.3 µM] | SNB-19 CNS -27.9% [33.3 µM] | U251 CNS -87.4% [33.3 µM] | PC-3 prostate -68% [33.3 µM] | SK-MEL-5 melanoma -87.2% [33.3 µM] | UACC-62 melanoma -64.8% [33.3 µM] | LOX IMVI melanoma -63.3% [33.3 µM] | SK-MEL-28 melanoma -74.5% [33.3 µM]

Cc1nn2c(/C=C3/C(=O)Nc4cc(Cl)ccc43)c(-c3ccccc3)nc2s1
inactive: DU-145 prostate 33.4% | K-562 leukemia 23.5% | SF-268 CNS 50.1% | HCT-15 colon 37.8% | HT29 colon 36.6% | SNB-19 CNS 54% | PC-3 prostate 51.1%
active: MALME-3M melanoma -64.6% | MDA-MB-231 breast 8.57% | RXF 393 renal -18% | SF-539 CNS -41.4% | UACC-257 melanoma -29% | SNB-75 CNS -20.2% | U251 CNS -19.9% | SK-MEL-5 melanoma -24.7% | UACC-62 melanoma -25.4% | LOX IMVI melanoma -33.3% | SK-MEL-28 melanoma -49.4%

C[C@H]1C(=O)N2c3ccccc3[C@@]3(O)C[C@@H](n4cnc5ccccc5c4=O)C(=O)N1[C@@H]23
inactive: DU-145 prostate 123% | K-562 leukemia 99.2% | MALME-3M melanoma 107% | MDA-MB-231 breast 110% | SF-268 CNS 112% | SF-295 CNS 130% | SF-539 CNS 101% | UACC-257 melanoma 66.8% | M14 melanoma 108% | HCT-15 colon 109% | HT29 colon 120% | SNB-75 CNS 98.3% | SNB-19 CNS 99.7% | U251 CNS 101% | PC-3 prostate 95.6% | SK-MEL-5 melanoma 123% | UACC-62 melanoma 98.3% | LOX IMVI melanoma 97.7% | SK-MEL-28 melanoma 100%

Nc1nc2c(nnn2Cc2ccc(Cl)c(Cl)c2)c(=O)[nH]1
inactive: DU-145 prostate 116% | K-562 leukemia 83.3% | MALME-3M melanoma 107% | MDA-MB-231 breast 94.5% | RXF 393 renal 107% | SF-268 CNS 96.6% | SF-539 CNS 98.3% | UACC-257 melanoma 98.9% | M14 melanoma 103% | HCT-15 colon 98.7% | HT29 colon 100% | SNB-75 CNS 90.5% | SNB-19 CNS 95.1% | U251 CNS 96.6% | PC-3 prostate 79.3% | SK-MEL-5 melanoma 107% | UACC-62 melanoma 73.9% | LOX IMVI melanoma 93.9% | SK-MEL-28 melanoma 111%

FC(F)(F)c1ccc(-c2cnc(-c3nn[nH]n3)nc2NC2CCCCCC2)cc1
inactive: DU-145 prostate 64% [50 µM] | K-562 leukemia 20% [50 µM] | MALME-3M melanoma 69.5% [50 µM] | MDA-MB-231 breast 64.1% [50 µM] | RXF 393 renal 88.7% [50 µM] | SF-268 CNS 47.8% [50 µM] | SF-539 CNS 64% [50 µM] | UACC-257 melanoma 81.6% [50 µM] | M14 melanoma 53.2% [50 µM] | HCT-15 colon 38.7% [50 µM] | HT29 colon 66.8% [50 µM] | SNB-75 CNS 93.7% [50 µM] | SNB-19 CNS 41.3% [50 µM] | U251 CNS 33.8% [50 µM] | PC-3 prostate 28.5% [50 µM] | SK-MEL-5 melanoma 71% [50 µM] | UACC-62 melanoma 41.6% [50 µM] | LOX IMVI melanoma 41.6% [50 µM] | SK-MEL-28 melanoma 74.1% [50 µM]

CCOc1cc(CCNS(=O)(=O)c2ccc(C)cc2)c(C(C)=O)cc1OCC
inactive: DU-145 prostate 76.1% [100 µM] | K-562 leukemia 41.3% [100 µM] | MALME-3M melanoma 98.3% [100 µM] | MDA-MB-231 breast 78.5% [100 µM] | RXF 393 renal 87% [100 µM] | SF-268 CNS 79.9% [100 µM] | SF-539 CNS 101% [100 µM] | UACC-257 melanoma 77.8% [100 µM] | HCT-15 colon 83.3% [100 µM] | HT29 colon 79.7% [100 µM] | SNB-75 CNS 93.3% [100 µM] | SNB-19 CNS 87.3% [100 µM] | U251 CNS 86.4% [100 µM] | PC-3 prostate 33.5% [100 µM] | SK-MEL-5 melanoma 66.1% [100 µM] | UACC-62 melanoma 59% [100 µM] | LOX IMVI melanoma 87.1% [100 µM] | SK-MEL-28 melanoma 108% [100 µM]

O=C(O)CCNS(=O)(=O)c1ccc(-c2ccccc2)cc1
inactive: DU-145 prostate 127% | K-562 leukemia 114% | MALME-3M melanoma 112% | MDA-MB-231 breast 123% | SF-268 CNS 115% | SF-295 CNS 131% | SF-539 CNS 108% | UACC-257 melanoma 87.5% | M14 melanoma 104% | HT29 colon 110% | SNB-75 CNS 90.6% | SNB-19 CNS 102% | U251 CNS 94.5% | PC-3 prostate 89.6% | SK-MEL-5 melanoma 97.9% | UACC-62 melanoma 96.7% | LOX IMVI melanoma 92.1% | SK-MEL-28 melanoma 94.3%

COc1ccc(NC(=O)c2ccc(-c3ccccc3)cc2)c(C(N)=O)c1
inactive: DU-145 prostate 102% | K-562 leukemia 92.5% | MALME-3M melanoma 91.6% | MDA-MB-231 breast 91.3% | SF-268 CNS 113% | SF-295 CNS 99.3% | SF-539 CNS 97.4% | UACC-257 melanoma 102% | M14 melanoma 110% | HCT-15 colon 97.1% | HT29 colon 99.9% | SNB-75 CNS 112% | SNB-19 CNS 94.2% | U251 CNS 98.4% | PC-3 prostate 93.1% | SK-MEL-5 melanoma 101% | UACC-62 melanoma 91.5% | LOX IMVI melanoma 96.6% | SK-MEL-28 melanoma 108%
